The text below walks through data of PubChem BioAssay (NCATS).

Molecules are shown by their SMILES. Where “and” joins values, the source holds several entries; their conditions need not be identical. Equal entries are not always repeated. Results filed as inconclusive are left out. The source holds several records for some structures; these can differ, active in one and inactive in another. Values without a mark were called inactive. Calls of active or inactive are those of the source. The call rests on the fitted dose curve; in most records, active means well fitted inhibition curve with a large enough effect; inconclusive means small, poorly fitted or top-dose-only effect; inactive means flat fitted curve, though single readings scatter.
On the % scale 0 is the no-effect control and ±100 the full control effect; potency means the concentration at half of the fitted maximal effect.

This assay has as its system HEK293. Briefly: Cytotoxic Profiling of Annotated Libraries Using Quantitative High-Throughput Screening (AID 1296008). Further: nearly all actives have a fitted effect of over 60% in size. As to conditions: Five cell lines viability, CellTiter-Glo ATP luminescence, 48-72 h; max response: active compounds read low. The source says:
Cell-based phenotypic screening is a commonly used approach to discover biological pathways, novel drug targets, chemical probes and high-quality hit-to-lead molecules. Many hits identified from high-throughput screening campaign are ruled out through a series of follow-up potency, selectivity/specificity, and cytotoxicity assays. Prioritization of molecules with little or no cytotoxicity for a more in-depth downstream evaluation influence the future direction of projects, so cytotoxicity profiling of the screening libraries at early stage is essential for increasing the likelihood of candidate success. […] For the annotated library, we also examined the primary targets and mechanistic pathways regularly associated with cell death. To our knowledge, this is the first study to use high-throughput screening to profile large libraries for cytotoxicity assessment in both normal and cancer cell lines. In summary, the results generated here constitutes a valuable resource for the scientific community and provides insight on identifying cytotoxic compounds with particular mechanisms of action, and prioritizing compounds with suitable cytotoxicity profile for further evaluation.
A pintool (Kalypsys) was used to transfer 23 nL of compound solution to the 1536-well assay plates. After 48 or 72 hr incubation at 37 degree Celsius, 5% CO2 and 95% humidity, 2.5 uL of CellTiter-Glo (Promega) was dispensed into each well using a dispenser (Aspect Automation, St. Paul, MN) with solenoid valves (Lee Valves, Westbrook CT). Plates were left at room temperature for 10 min before imaging the ATP-coupled luminescence using a ViewLux microplate imager (PerkinElmer, Waltham, MA).
With `COC[C@@H](NC(C)=O)C(=O)NCc1ccccc1`, the max response was -4.08%.

Regarding `C#CCOC(C(=O)OCCN(C)C)(c1ccccc1)c1ccccc1`, the max response was -8.54%. Still for that read-out and setting: for `Cn1cc(C2=C(c3cn(C4CCN(Cc5ccccn5)CC4)c4ccccc34)C(=O)NC2=O)c2ccccc21` the value was -3.71% and -0.888%. In the case of `CC(C)NCC(O)c1ccccc1Cl` (stereo not given), the call was inactive. `COc1ccc(C(CN(C)C)C2(O)CCCCC2)cc1` (stereo not given): the max response was 1.04% and the molecule was classed as inactive.

As for `Oc1ccc(Cl)cc1Cc1ccccc1`, the Potency was 19.5 µM (active) and the max response was -23%. Regarding `NP(N)(=O)NC(=O)c1ccc(F)cc1`, the outcome was inactive.

`CCCC(C)(COC(N)=O)COC(=O)NC(C)C` (stereo not given): the outcome was inactive and the max response is 0.0303%. `FC(F)(F)c1cccc(C2=CCN(CCc3ccc4ccccc4c3)CC2)c1`: the molecule was classed as inactive. `Oc1cc(Cl)ccc1Oc1ccc(Cl)cc1Cl`: the Potency was 22.1 µM (active). As for `CC[N+]1(C)CCCC(OC(=O)C(O)(c2ccccc2)c2ccccc2)C1` (stereo not given), the max response is -9.88%.

Take `CCN(CC)CCOC(=O)C(O)(c1ccccc1)c1ccccc1`: the max response was 3.4%.

With `CN(C)CCc1ccc(O)cc1`, the outcome was inactive and the max response is 4.35%.

Regarding `Clc1ccc(COC(Cn2ccnc2)c2ccc(Cl)cc2Cl)cc1` (stereo not given), the max response was -1.16%. Turning to `Oc1cccc2cccnc12`, the max response is -0.236% and the Potency is 13.7 µM (active). For `CC(=O)[C@H]1CC[C@H]2[C@@H]3CC[C@H]4C[C@](C)(O)CC[C@]4(C)[C@H]3CC[C@]12C`, the call was inactive.

As to `CC[C@@H](CO)NC(=O)[C@@H]1C=C2c3cccc4[nH]cc(c34)C[C@H]2N(C)C1`, the max response was -3.34%. As for `C#CCN(C)[C@H](C)Cc1ccccc1`, the outcome was inactive and the max response was -7.43%. Consider `O=C(O)c1ccc2[nH]cc(CCCCN3CC=C(c4ccccc4)CC3)c2c1`, for which the max response was -0.718%. As for `CC[N+](CC)(CC)CC`, the max response was -5.65%. Regarding `CNC(=O)c1ccc(N2C(=S)N(c3ccc(C#N)c(C(F)(F)F)c3)C(=O)C23CCC3)cc1F`, the max response was -7.61% and the call was inactive.

`c1ccc2c(c1)Nc1ccccc1S2`: the max response was -4.55%. Still for that read-out and setting: for `CC(C)CC(N(C)C)C1(c2ccc(Cl)cc2)CCC1` (stereo not given) the value was 3.97% and -10.6%.

`Cc1cc(SCc2sc(-c3ccc(C(F)(F)F)c(F)c3)nc2C)ccc1OCC(=O)O`: the molecule was classed as inactive and the max response is -0.859%.

In the case of `NCCc1cc(O)c(O)cc1O`, the molecule was classed as inactive. Take `CC(C)(C)CC(C)(C)c1ccc(O)cc1`: the Potency is 19.3 µM (active).

In the case of `Cc1ccc2c(c1)C1CN(C)CCC1N2` (stereo not given), the max response was 1.62%. For `CC1NCCOC1c1ccccc1` (stereo not given), the outcome was inactive. As to `O=C1CC[C@@]2(O)[C@H]3Cc4ccc(O)c5c4[C@@]2(CCN3CC2CC2)[C@H]1O5`, the max response was -3.14% and -3.82%. Consider `CC(CCc1ccccc1)NC(C)C(O)c1ccc(O)cc1` (stereo not given), for which the max response is -17.5%. For the molecule `c1ccc2c(c1)OCC(C1=NCCN1)O2` (stereo not given), the Potency was 18.8 µM (active). With `CC(C)(N)Cc1ccc(Cl)cc1`, the max response was 3.33%.
